This is one part of a sample in which hits are shown more often than they occur.
NOMO-1 viab: STK33 inhibitor candidate reducing NOMO-1 cell viability | inhibition, % (test concentration not listed) | NOMO-1 AML viability, CellTiter-Glo luminescence, 72 h | AID 2330 | actives 7.5% (n = 37,000); in the data active = inhibition above about 80%
STK33 kin inh: human STK33 kinase inhibition; actives 0.44% (n = 27,000); inhibition, % at 12.5 µM; ADP-Glo luminescence, MBP substrate; in the data active = inhibition above about 20%
Target sequence (Q9BYT3 whole entry, looked up): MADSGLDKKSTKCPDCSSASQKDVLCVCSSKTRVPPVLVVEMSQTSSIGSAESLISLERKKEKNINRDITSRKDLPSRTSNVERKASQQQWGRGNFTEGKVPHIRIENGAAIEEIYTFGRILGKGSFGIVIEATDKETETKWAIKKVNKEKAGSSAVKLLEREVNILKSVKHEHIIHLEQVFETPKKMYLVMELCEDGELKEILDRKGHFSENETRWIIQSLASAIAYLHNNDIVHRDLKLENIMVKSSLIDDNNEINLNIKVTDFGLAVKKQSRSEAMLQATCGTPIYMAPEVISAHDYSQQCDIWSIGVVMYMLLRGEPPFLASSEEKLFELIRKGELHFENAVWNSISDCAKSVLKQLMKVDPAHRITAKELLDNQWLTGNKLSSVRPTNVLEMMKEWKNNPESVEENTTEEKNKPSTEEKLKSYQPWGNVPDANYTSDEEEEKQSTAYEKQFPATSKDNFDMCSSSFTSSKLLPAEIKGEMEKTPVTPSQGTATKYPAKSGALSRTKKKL
PD-1 reversal: reversal of PD-1 mediated T-cell inhibition | primary human CD4 T cells, PD-L1 beads, CellTiter-Glo 96 h | activation, % (concentration not given with the values) | 29,000 tested, under 10 active; call rule not given here
Numbers stand for hits; . = inactive; / = no result given.

SMILES	NOMO-1 viab	STK33 kin inh	PD-1 reversal
C[C@@H]1CN([C@H](C)CO)C(=O)c2cc(NS(=O)(=O)c3ccc(Cl)cc3)ccc2O[C@@H]1CN(C)Cc1ccc(Cl)c(Cl)c1	90	/	/
C[C@@H]1CN([C@@H](C)CO)C(=O)Cc2cc(NC(=O)Nc3ccc(C(F)(F)F)cc3)ccc2O[C@@H]1CN(C)Cc1ccc(-c2ccccc2)cc1	.	/	.
C[C@H](CO)N1C[C@H](C)[C@H](CN(C)Cc2ccc(-c3ccccc3)cc2)Oc2c(NC(=O)C3CCOCC3)cccc2C1=O	.	/	.
C[C@H]1CN([C@@H](C)CO)C(=O)Cc2cc(NC(=O)Nc3ccc(C(F)(F)F)cc3)ccc2O[C@@H]1CN(C)CC1CC1	.	/	.
COC(=O)CN(c1ccc2c(c1)OCCO2)S(C)(=O)=O	.	.	.
O=C(CS(=O)c1ccc(C(F)(F)F)cc1[N+](=O)[O-])Oc1ccc(C2CCCCC2)cc1 (stereo unspecified)	121	.	.
C[C@H]1CN([C@@H](C)CO)C(=O)Cc2cc(NS(=O)(=O)c3ccc(Cl)cc3)ccc2O[C@@H]1CN(C)Cc1ccc(-c2ccccc2)cc1	124	.	.
O=c1cc(CSc2n[nH]c(-c3cccs3)n2)c2ccc(O)cc2o1	.	/	.
C[C@@H]1CN([C@H](C)CO)C(=O)Cc2cc(NC(=O)CCN3CCOCC3)ccc2O[C@@H]1CN(C)Cc1ccc(C(=O)Nc2ccccc2N)cc1	.	/	.
COc1ccc(-c2nn3c(Cn4cnc5ccccc54)nnc3s2)cc1OC	.	.	.
C[C@@H]1CN([C@H](C)CO)C(=O)c2cc(NC(=O)Nc3cccc4ccccc34)ccc2O[C@@H]1CN(C)Cc1ccc(C(=O)Nc2ccccc2N)cc1	104.8	/	.
O=C(c1ccc(Cl)cc1)c1oc2ccccc2c1-c1cnn(-c2ccccc2)c1	.	/	.
COc1ccc(S(=O)(=O)Nc2ccc3c(c2)C(=O)N([C@H](C)CO)C[C@@H](C)[C@H](CN(C)Cc2ccc(C(=O)Nc4ccccc4N)cc2)O3)cc1	.	/	.
C[C@@H]1CN([C@H](C)CO)C(=O)Cc2cc(NS(=O)(=O)c3ccccc3)ccc2O[C@@H]1CN(C)Cc1ccc(-c2ccccc2)cc1	104	.	.
C/C=C(/C)C(=O)OC1C(OC(C)=O)c2c(ccc3ccc(=O)oc23)OC1(C)C (stereo unspecified)	.	.	.
C[C@@H]1CN([C@H](C)CO)C(=O)c2cc(NS(=O)(=O)c3cccs3)ccc2O[C@H]1CN(C)Cc1ccc(-c2ccccc2)cc1	.	/	/
Cn1c(/C=C/C=C/N2CCCC2)nc2ccccc2c1=O	121	.	.
O=C(Cn1nnc2sc3c(c2c1=O)CCCC3)NCc1ccco1	.	.	.
Cc1cc(C(=O)Nc2cccc3c2O[C@@H](CN(C)Cc2ccc(Oc4ccccc4)cc2)[C@H](C)CN([C@@H](C)CO)C3=O)n(C)n1	102	/	.
C[C@@H]1CN([C@H](C)CO)C(=O)c2cc(NS(=O)(=O)c3cccs3)ccc2O[C@@H]1CN(C)Cc1ccc(-c2ccccc2)cc1	113.3	/	.
C[C@@H]1CN([C@H](C)CO)C(=O)Cc2cc(NC(=O)c3ccncc3)ccc2O[C@@H]1CN(C)Cc1ccc(C(=O)Nc2ccccc2N)cc1	.	/	.
COc1ccc(C(=O)Nc2ccc(Cl)cc2)cc1S(=O)(=O)Nc1ccc(Cl)cc1	.	/	.
COc1ccc(OC)c(CN=c2c([N+](=O)[O-])nn(-c3ccc(Cl)cc3)n2O)c1	.	.	.
CC[C@H]1OC(=O)[C@H](C)[C@@H](OC2C[C@@](C)(OC)[C@@H](O)[C@H](C)O2)[C@H](C)[C@@H](O[C@@H]2O[C@H](C)C[C@H](N(C)C)[C@H]2O)[C@](C)(O)C[C@@H](C)/C(=N\OCOCCOC)[C@H](C)[C@@H](O)[C@]1(C)O (stereo partly specified)	.	.	.
CC(C)(C)c1cc(-c2nnc(-c3cccs3)o2)n(Cc2ccc(F)cc2)n1	.	.	.
SMILES	NOMO-1 viab	STK33 kin inh	PD-1 reversal
C[C@H](CO)N1C[C@H](C)[C@H](CN(C)Cc2ccc(Oc3ccccc3)cc2)Oc2ccc(NC(=O)Nc3ccc(C(F)(F)F)cc3)cc2CC1=O	119.3	.	.
Cc1cc(OCC(=O)Nc2ccc(O)c(-c3nc4ccccc4o3)c2)ccc1Cl	107	.	.
Cc1noc(C)c1NC(=O)Nc1ccc2c(c1)C(=O)N([C@H](C)CO)C[C@H](C)[C@@H](CN(C)S(=O)(=O)c1c(C)noc1C)OCCCC[C@@H](C)O2	.	.	.
Clc1ccc(-c2onc3cc(-c4ccccc4)ccc23)cc1	.	/	.
Nc1cc(=O)nc(SCC(=O)N(c2ccccc2)c2ccccc2)n1-c1ccccc1	.	.	.
C[C@@H]1CN([C@@H](C)CO)C(=O)c2cc(NS(=O)(=O)c3cccs3)ccc2O[C@@H]1CN(C)Cc1ccc(-c2ccccc2)cc1	91	.	.
COc1ccc(NC(=O)c2ccc(CN3CCS(=O)(=O)CC3)cc2)cc1	.	/	.
C=CCn1c(SCc2csc(C)n2)nc2sc(C)c(C)c2c1=O	.	.	/
C[C@@H]1CN([C@@H](C)CO)C(=O)c2cc(NC(=O)Nc3ccc(C(F)(F)F)cc3)ccc2O[C@@H]1CN(C)C(=O)Nc1ccc(F)cc1	113	/	.
COc1cc(C)c(S(=O)(=O)NCCc2c(C)[nH]c3ccccc23)cc1C	.	.	.
Cc1noc(C)c1S(=O)(=O)Nc1ccc2c(c1)C(=O)N([C@H](C)CO)C[C@@H](C)[C@@H](CN(C)Cc1ccc(C(=O)Nc3ccccc3N)cc1)O2	107.9	/	.

Bioassay records as filed in PubChem BioAssay.
